Measurements taken from publication PMC5540273 (PLoS ONE, 2017).

Tests used:
Settings in all cases: concentration: 1 μM, replicates: in singlicate; n = 1
[1] = tested on: CAMK2G
[2] = tested on: CAMK4
[3] = tested on: CAMKK1
[4] = tested on: CAMKK2
[5] = tested on: CASK
[6] = tested on: T1, CDC2L1
T1 construct: gene CDK11B

[7] = tested on: CDC2L2
[8] = tested on: T2, CDC2L5
T2 construct: gene CDK13

[9] = tested on: T3, CDK11
T3 construct: gene CDK19

[10] = tested on: CDK2
[11] = tested on: CDK3
[12] = tested on: CDK4-cyclinD1
[13] = tested on: CDK4-cyclinD3
[14] = tested on: CDK4
[15] = tested on: CDK5
[16] = tested on: CDK7
[17] = tested on: CDK8
[18] = tested on: CDK9
[19] = tested on: CDKL1
[20] = tested on: CDKL2
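Further: KINOMEscan kinase panel screen.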

SMILES	%Inh [1]	%Inh [2]	%Inh [3]	%Inh [4]	%Inh [5]	%Inh [6]	%Inh [7]	%Inh [8]	%Inh [9]	%Inh [10]	%Inh [11]	%Inh [12]	%Inh [13]	%Inh [14]	%Inh [15]	%Inh [16]	%Inh [17]	%Inh [18]	%Inh [19]	%Inh [20]
Cc1ccc(-c2ccc3c(ccc4sc5c(c43)NC[C@@H](C)N=C5N(C)C)n2)cn1	0%	20%	0%	0%	2%	4%	0%	0%	0%	0%	0%	0%	0%	0%	0%	6%	0%	0%	0%	0%
Nc1ncnc2c1ncn2-c1ccc(Cl)cc1 [AH2635]	13%	0%	0%	10%	0%	0%	28%	0%	0%	0%	0%	0%	0%	42%	0%	0%	33%	0%	0%	6%
Nc1ncnc2c1ncn2-c1cccc2ccccc12 [SKF-97184]	0%	38%	0%	0%	22%	0%	11%	26%	23%	0%	0%	0%	0%	13%	0%	22%	38%	1%	33%	0%
O=c1cc(N2CCOCC2)nc2n(Cc3ccc(F)c(Cl)c3)ccn12 [GSK2297099]	28%	0%	28%	24%	2%	3%	28%	0%	0%	0%	6%	0%	20%	0%	0%	0%	10%	7%	10%	8%
COc1cccc(C2=C(Nc3cccc(C(=O)O)c3)C(=O)NC2=O)c1 [SB-390770]	14%	0%	1%	14%	13%	0%	0%	0%	0%	15%	9%	9%	0%	0%	0%	0%	4%	0%	0%	24%
Cl.c1ccc(Cn2cnc3cc(Nc4ncnc5ccccc45)ccc32)cc1 [GW272142]	32%	0%	9%	31%	26%	0%	13%	0%	8%	0%	0%	0%	1%	28%	0%	0%	21%	0%	6%	9%
Nc1ncnc2c1ncn2-c1cccc(F)c1 [SKF-97560]	0%	0%	0%	0%	47%	1%	15%	23%	0%	0%	0%	27%	13%	30%	0%	0%	0%	0%	0%	0%
COc1cc(Nc2nccc(N3CCC(NC(=O)C(C)c4ccc(Cl)cc4)C3)n2)cc(OC)c1OC (stereo not drawn) [GSK1379757]	21%	0%	0%	1%	0%	0%	13%	0%	3%	0%	0%	0%	0%	36%	0%	0%	22%	0%	9%	2%
CCc1ccc(-c2ccc3c(c2)-c2nn(C)cc2S(=O)(=O)N3C)cc1	4%	0%	22%	9%	14%	0%	0%	16%	8%	0%	0%	14%	0%	0%	12%	0%	0%	0%	9%	19%
COc1cc2ncn(-c3cc(OCCCc4ccccc4)c(C(N)=O)s3)c2cc1OC [GSK205189]	29%	0%	3%	17%	52%	0%	3%	0%	0%	0%	1%	0%	0%	0%	0%	0%	4%	0%	5%	7%
COc1ccc(-c2cc3c(C)nc(N)nc3n([C@H]3CC[C@H](O)CC3)c2=O)cn1	0%	0%	0%	0%	0%	0%	0%	0%	0%	0%	8%	0%	0%	0%	0%	7%	0%	0%	0%	0%
Cc1nn2c(=O)cc(N3CCOCC3)nc2n1Cc1cccc(Cl)c1Cl [GSK2342769]	10%	25%	2%	9%	0%	0%	6%	0%	16%	0%	16%	0%	0%	0%	0%	0%	0%	0%	0%	19%
Nc1n[nH]c2ncc(-c3ccccc3)cc12 [SB-517081]	11%	0%	0%	0%	24%	0%	5%	0%	0%	0%	26%	0%	5%	23%	0%	0%	0%	0%	8%	34%
CCC(=O)c1c(-c2ccccc2)c2cc(Cl)ccc2c(=O)n1Cc1cc(S(C)(=O)=O)n(CCC(C)(C)O)n1	18%	19%	18%	28%	0%	9%	13%	23%	14%	0%	2%	0%	20%	0%	10%	38%	0%	17%	10%	0%
C[C@@H]1CC[C@H](C(=O)NC2CCCCC2)CN1c1cc(-c2ccc3c(N)n[nH]c3c2)nc(N)n1 [GSK2291363]	38%	0%	24%	37%	18%	0%	23%	0%	7%	1%	18%	0%	0%	14%	15%	0%	37%	0%	0%	26%
CN1C(=O)C(Nc2cc(Cl)c(O)c(Cl)c2)=C(c2ccc(Cl)cc2)C1=O [SB-404321]	0%	0%	0%	0%	14%	0%	0%	0%	9%	0%	0%	0%	0%	23%	4%	0%	41%	0%	0%	7%
O=C(NCCNc1ccnc(Nc2ccc(F)cc2)n1)Nc1ccc2c(c1)OCO2 [GSK1379882]	21%	0%	10%	15%	18%	9%	20%	0%	10%	0%	0%	0%	0%	8%	0%	0%	25%	7%	0%	15%
CCn1c(-c2nonc2N)nc2ccccc21 [SB-693162/GW549034]	1%	0%	9%	0%	0%	0%	29%	0%	11%	0%	48%	0%	46%	13%	12%	20%	0%	0%	8%	0%
Cc1c(Cn2c(C)nn3c(=O)cc(N4CCO[C@H](C)C4)nc23)cccc1C(F)(F)F [GSK2373690]	18%	0%	0%	10%	14%	0%	8%	0%	14%	0%	18%	0%	0%	0%	0%	0%	13%	0%	3%	24%
Fc1cccc(CSc2nnc(-c3ccc4c(c3)CCO4)o2)c1	20%	0%	9%	6%	0%	0%	0%	17%	0%	8%	0%	0%	17%	0%	4%	0%	0%	0%	3%	4%
O=C(Nc1ccc2c(c1)OCO2)NC1CCN(c2ccnc(NCc3ccc(F)cc3)n2)CC1 [GSK1379859]	22%	0%	0%	25%	0%	0%	6%	0%	53%	0%	0%	0%	0%	13%	0%	0%	0%	0%	9%	13%
O=C(Nc1n[nH]c2cc(-c3ccccc3F)ccc12)C1CC1 [SB-733371]	0%	0%	0%	0%	0%	0%	0%	33%	0%	25%	7%	0%	0%	0%	0%	0%	0%	0%	11%	79%
Nc1n[nH]c2nnc(-c3ccccc3)c(-c3ccccc3)c12 [GW554060]	17%	0%	13%	11%	71%	0%	0%	0%	0%	0%	17%	2%	0%	22%	0%	0%	14%	0%	0%	0%
COc1cc2nccc(Nc3ccc(OCc4ccc(NC(C)=O)cc4)cc3)c2cc1OC.Cl [GW440135]	9%	0%	11%	1%	0%	0%	0%	0%	34%	0%	4%	37%	0%	34%	0%	0%	36%	0%	1%	0%
Cc1nnc(-c2ccc3ncn(-c4ccc(S(C)=O)cc4)c3c2)o1 (stereo not drawn)	0%	0%	0%	0%	0%	0%	10%	0%	0%	0%	4%	0%	0%	0%	13%	0%	16%	7%	20%	0%
O=C1NC(=O)C(c2ccccc2)=C1Nc1cccc(O)c1 [SB-390534]	13%	0%	0%	0%	1%	0%	0%	1%	0%	2%	6%	0%	0%	0%	0%	0%	0%	0%	1%	11%
COc1ccc(-c2cc3c(C)nc(N)nc3n([C@H]3CC[C@H](OCCO)CC3)c2=O)cn1	0%	5%	5%	0%	0%	11%	0%	0%	34%	0%	0%	0%	0%	0%	19%	14%	0%	4%	10%	0%
Cc1cccc(-c2cc(-c3c[nH]nc3-c3ccccn3)ccn2)c1 [GW679395]	21%	0%	9%	7%	24%	0%	0%	0%	9%	0%	9%	0%	0%	0%	0%	0%	4%	0%	0%	14%
COc1cc(Nc2nccc(N3CCC(NC(=O)C4COc5ccccc5O4)C3)n2)cc(OC)c1OC (stereo not drawn) [GSK1379761]	26%	0%	20%	14%	0%	0%	4%	0%	7%	0%	0%	52%	0%	70%	0%	57%	57%	0%	11%	11%
OCCCNc1nccc(-c2c(-c3cccc(C(F)(F)F)c3)nn3cc(C(F)(F)F)ccc23)n1 [GW630813]	17%	0%	5%	12%	2%	0%	9%	0%	2%	25%	1%	0%	0%	29%	0%	0%	15%	0%	0%	7%
